Structures are written as SMILES. Inconclusive results are not listed. Active and inactive are the calls of the source. The call rests on the fitted dose curve.
On the % scale 0 is the no-effect control and ±100 the full control effect.

The experiment in a line: Cytotoxicity counterscreen for inhibitors of SARS-CoV-2 cell entry (AID 1645845). Further: nearly all actives have a fitted effect of over 50% in size. The note with it: cell viability (SARS-CoV-2 entry assay cells); series mostly up to 57.1 µM; activity change, negative = cytotoxicity: at the top concentration. The source says: Assay Provider: Wei Zheng, Ph.D.
National Center for Advancing Translational Sciences, National Institute of Health, Rockville, MD.
SARS-CoV-2 spike protein, within the viral envelope, mediates viral attachment and infection of host cells. The SARS-CoV-2 spike protein specifically binds to the host receptor ACE2 (Angiotensin-converting enzyme 2). This interaction promotes endocytosis of the viral particle, additional events lead to viral-host cell membrane fusion and release of the viral contents, allowing viral replication.
While SARS-CoV-2 requires BSL-3 facilities for live virus work, pseudo-typed partices (PP) that incorporate SARS-CoV-2 spike proteins without replication elements could facilitate studies on viral entry mechanisms in a BSL-2 setting. This PP cell entry assay could also enable screening of small molecule compound libraries in BSL-2 setting to identify inhibitors of SARS-CoV-2 cell entry. To eliminate false positive compounds, ATP content cytotoxicity assay was screened in the same cell line.
SEQUENCE No. (e.g., 1, 2, 3, etc.); […] (e.g., Cells, Incubation, Reagent, etc.); VALUE and DESCRIPTION.
1. Cells. Seed 1500 HEK293-ACE2 cells (Expi293F with stable expression of human ACE2) in 2 uL/well media (DMEM, 10% FBS, 1x L-glutamine, 1x Pen/Strep, 1 ug/ml puromycin) in white 1536-well assay plates (Greiner #782073).
2. Incubation. Incubate at 37 C with 5% CO2 overnight (~16 h).
3. Compounds. Dispense 23 nL/well compounds in DMSO via pin transfer.
4. Incubation. Incubate for 1 h at 37C 5% CO2.
5. Reagent. Dispense 2 uL/well of media (DMEM, 10% FBS, 1x L-glutamine, 1x Pen/Strep, 1 ug/ml puromycin).
6. Incubation. Incubate at for 48h at 37C 5% CO2
7. Reagent. Dispense 4 uL/well of ATPLite 1step luminescence assay reagent (PerkinElmer #6016739).
8. Incubation. Incubate for 15 min at room temperature.
9. Detection. Read luminescence signal (Viewlux plate reader, PerkinElmer). Data was normalized with wells containing cells as 100%, and wells without cells (media only control) as 0%.
On the technique in general: The purpose of a counterscreen is to sort out artefacts and off-target activity.
For `O=C(OCCN1CCCCC1)C(O)(c1ccccc1)c1ccccc1`, the call was inactive. On to `Cc1ccccc1-n1c(CF)nc2ccc(N)cc2c1=O`, for which the result was inactive. On to `C[C@]12CC[C@H]3[C@@H](CC[C@@]45O[C@@H]4C(O)=C(C#N)C[C@]35C)[C@@H]1CC[C@@H]2O`, for which the “activity change, negative = cytotoxicity” value is 0.909% (inactive). On to `C[C@]12CC[C@H](OS(=O)(=O)O)CC1=CC[C@@H]1[C@@H]2CC[C@]2(C)C(=O)CC[C@@H]12`, for which the “activity change, negative = cytotoxicity” value is 0.77% (inactive).

Regarding `CCOc1ccc2c3c1O[C@H]1[C@@H](O)C=C[C@H]4[C@@H](C2)N(C)CC[C@@]341`, the call was inactive.

As for `CCC1(C)CC(=O)NC(=O)C1`, the outcome was “inactive [at 114 µM]”.

Take `Cn1sc(Cl)cc1=O`: the outcome was inactive. In the case of `COc1cc2c(cc1OC)[C@@]13CCN4CC5=CCO[C@H]6CC(=O)N2[C@H]1[C@H]6[C@H]5C[C@H]43`, the “activity change, negative = cytotoxicity” value was 0.991% (inactive). Consider `O=C(O)C(Cl)(Cl)Cl`, for which the call was inactive. Same read-out and setting: with `CCNC1(c2cccs2)CCCCC1=O` (stereo not given) the entry was “inactive”.

Consider `C[C@]12CC[C@H]3[C@@H](CCC4=C(O)C(=O)CC[C@@H]43)[C@@H]1CC[C@@H]2OC(=O)CCC1CCCC1`, for which the result was inactive. With `C[C@@H](CO)NC(=O)[C@@H]1C=C2c3cccc4[nH]cc(c34)C[C@H]2N(C)C1`, the “activity change, negative = cytotoxicity” value is -17.6% (inactive).

Regarding `CC[N+](C)(CC)CCOC(=O)C(O)(c1ccccc1)c1ccccc1`, the “activity change, negative = cytotoxicity” value was 2.98% (inactive). For `COc1cc(C)[nH]c(=O)c1CNC(=O)c1c(C)n([C@H](C)C2CCOCC2)c2ccccc12`, the “activity change, negative = cytotoxicity” value was -1.41% (inactive). Turning to `CC1=C2C[C@H]3[C@@H](CC=C4C[C@@H](O)CC[C@@]43C)[C@@H]2CC[C@]12O[C@@H]1C[C@H](C)CN[C@H]1[C@H]2C`, the “activity change, negative = cytotoxicity” value is -8.64% (inactive). As to `CC(C)(O)[C@@H]1[C@H]2OC(=O)[C@@H]1[C@]1(O)C[C@H]3O[C@]34C(=O)O[C@H]2[C@]14C`, the outcome was inactive. In the case of `COc1ccc(OC)c(C(O)C(C)N)c1` (stereo not given), the compound was classed as inactive. For the compound `O=[N+]([O-])c1ccccc1`, the outcome was inactive. On the same count and under the same terms, with `CC(C)CCC(=O)O[C@H]1CC[C@H]2[C@@H]3CCC4=CC(=O)CC[C@]4(C)[C@H]3CC[C@]12C` the entry was “inactive”. As for `Oc1ccc2c3c1O[C@H]1[C@@H](O)CC[C@@]4(O)[C@@H](C2)N(CC2CCC2)CC[C@]314`, the “activity change, negative = cytotoxicity” value was -16% (inactive).

Consider `O=[N+]([O-])C(Br)(CO)CO`, for which the compound was classed as inactive. For the compound `C[C@@H]([C@H](O)c1ccccc1)N(C)C`, the “activity change, negative = cytotoxicity” value was 3.43% (inactive). Turning to `c1ccc2sc(SNC3CCCCC3)nc2c1`, the “activity change, negative = cytotoxicity” value was -12.8% [at 114 µM] (inactive).

On to `CCCCNCC(O)c1ccc(O)cc1` (stereo not given), for which the compound was called inactive.

`O=[N+]([O-])c1cc(I)c(O)c(I)c1`: the “activity change, negative = cytotoxicity” value was -13.6% (inactive). As to `CCCCC[C@@H](O)C1C(=O)OC(C)[C@H](O)/C=C/C=C/C=C/C=C/C=C(\C)C(O)C(O)C(O)C[C@H](O)C[C@H](O)C[C@H](O)C[C@H](O)C[C@@H]1O` (stereo not given in full), the compound was classed as inactive. Turning to `O=C(C[C@@H]1NCCC[C@H]1O)Cn1cnc2cc(Br)c(Cl)cc2c1=O`, the “activity change, negative = cytotoxicity” value was 1.73% (inactive). In the case of `C[N+]1(C)CCCCC1COC(=O)C(O)(c1ccccc1)c1ccccc1` (stereo not given), the “activity change, negative = cytotoxicity” value is -0.239% (inactive).

Turning to `C=CC[C@]1(O)CC[C@H]2[C@@H]3CCC4=CCCC[C@@H]4[C@H]3CC[C@@]21C`, the “activity change, negative = cytotoxicity” value is -10.6% [at 114 µM] (inactive). On the same count and under the same terms, the same measure for `O=c1[nH]cc(N(CCCl)CCCl)c(=O)[nH]1`: 0.668% [at 114 µM] (inactive). With `CC[C@H]1CN2CC[C@H]1C[C@@H]2[C@@H](O)c1ccnc2ccc(OC)cc12`, the “activity change, negative = cytotoxicity” value was -20.2% (inactive). For the compound `O=C1C[C@@H]2OCC=C3CN4CC[C@]56c7ccccc7N1[C@H]5[C@H]2[C@H]3C[C@H]46`, the result was inactive. For `CC1CCC(C(C)C)C(OC(=O)c2ccccc2N)C1` (stereo not given), the “activity change, negative = cytotoxicity” value was -10.9% (inactive). For the compound `CCC(=O)O[C@@](Cc1ccccc1)(c1ccccc1)[C@@H](C)CN(C)C`, the “activity change, negative = cytotoxicity” value is -3.82% (inactive). `O=C/C=C/c1ccccc1`: the “activity change, negative = cytotoxicity” value was 1.74% (inactive). Consider `C[C@]12CCC(=O)C=C1C=C[C@@H]1[C@@H]2CC[C@@]2(C)[C@H]1CC[C@@]2(O)CCC(=O)O`, for which the compound was called inactive.

For `CC(=O)O[C@H]1CC[C@H]2[C@@H]3CCC4=CC(=O)CCC4=C3C=C[C@]12C`, the call was inactive.

As for `CC(N)Cc1ccc(O)cc1` (stereo not given), the result was inactive. Take `FC(F)OC(F)(F)C(F)Cl` (stereo not given): the compound was called inactive. With `O=C(NCNC(=O)NC1C(=O)NC(=O)N1CO)NC1C(=O)NC(=O)N1CO` (stereo not given), the “activity change, negative = cytotoxicity” value is -11.4% (inactive).
